From the supplement of paper PMC10849652
Of roughly 8,800 targets only a part is listed; those with a hit were picked by preference. About 0.5% of all pairs of compound and target were hits.

Legend:
Assay in all cases: log2 fold change, soluble protein after heating vs DMSO (PISA); higher = thermal stabilisation; K562 lysate, 10 uM; active = over 0.2 and 3.5 SD of the protein, either way, in both replicates (recomputed)
ibrutinib = compound: C=CC(=O)N1CCC[C@@H](n2nc(-c3ccc(Oc4ccccc4)cc3)c3c(N)ncnc32)C1 [ibrutinib]
Outline: (§1)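 K562 pellets were dounce-homogenised in PBS pH 7.4 containing 1 mM MgCl2, and the crude extract, at 1 mg/mL protein, was exposed to 10 μM compound for 30 min. Aliquots were heated for 3 min across 48°C-58°C, pooled, brought to 0.5% NP-40 at 4°C and spun at 21,000xg for 90 min, with the supernatant taken as soluble protein. TMTpro 16plex LC-MS/MS with equalised channel sums quantified that protein. Values are log-two fold changes in thermal stability relative to solvent controls, taken from duplicates.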

[1] = compound: CC(=O)c1cnc2ccc(-c3cc(Cl)c(O)c(Cl)c3)nc2c1N[C@H]1CC[C@H](CN(C)C)CC1
Outline: as §1

ralimetinib = compound: CC(C)(C)Cn1c(N)nc2ccc(-c3[nH]c(C(C)(C)C)nc3-c3ccc(F)cc3)nc21 [ralimetinib]
Outline: as §1

[2] = compound: CC(C)(O)CC(=O)NCCn1ccc2ncnc(Nc3ccc(Oc4cccc(C(F)(F)F)c4)c(Cl)c3)c21
Outline: as §1

[3] = compound: CC(C)C1=C2N=C(C=C(N2N=C1)NCC3=CC=CC=C3)NCCCCCCN
Outline: as §1

[4] = compound: CC1=C(C(CC(=O)N1)C2=CC=C(C=C2)C(F)(F)F)C(=O)NC3=C(C=C4C(=C3)C=NN4)F
Outline: as §1

[5] = compound: CC1=C(C2=C(C=C1)C(=O)C3=CC=CC=C3N2CCCN)C
Outline: as §1

[6] = compound: CC1=C(C=C(C=C1)NC(=O)C2=CC(=CC=C2)C(C)(C)C#N)NC3=CC4=C(C=C3)N=CN(C4=O)C
Outline: as §1

[7] = compound: CC1=C(C=C(C=C1)NC(=O)C2=CC(=CC=C2)N(C)C)NC(=O)C3=CC=C(C=C3)O
Outline: as §1

[8] = compound: CC1=CC=C(C=C1)SC2=C3C=C(SC3=CN=C2)C(=O)N
Outline: as §1

vemurafenib = compound: CCCS(=O)(=O)Nc1ccc(F)c(C(=O)c2c[nH]c3ncc(-c4ccc(Cl)cc4)cc23)c1F [vemurafenib]
Outline: as §1

[9] = compound: CCCS(=O)(=O)Nc1ccc(F)c(C(=O)c2c[nH]c3ncc(Cl)cc23)c1F
Outline: as §1

barasertib = compound: CCN(CCCOc1ccc2c(Nc3cc(CC(=O)Nc4cccc(F)c4)[nH]n3)ncnc2c1)CCOP(=O)(O)O [barasertib]
Outline: as §1

[10] = compound: CC[C@@H]1C(=O)N(C)c2cnc(Nc3ccc(C(=O)NC4CCN(C)CC4)cc3OC)nc2N1C1CCCC1
Outline: as §1

volasertib = compound: CC[C@@H]1C(=O)N(C)c2cnc(Nc3ccc(C(=O)N[C@H]4CC[C@H](N5CCN(CC6CC6)CC5)CC4)cc3OC)nc2N1C(C)C [volasertib]
Outline: as §1

[11] = compound: CCn1c(C(=O)N(C2CC2)C2CC2)cc2c3c(ncn3C)c(Nc3cc(C)n(C)n3)nc21
Outline: as §1

[12] = compound: CCn1cc(-c2ccnc3[nH]c(-c4cccc(CN(C)C)c4)cc23)c(-c2ccc(NC(=O)N(C)C)cc2)n1
Outline: as §1

[13] = compound: CN1CCC(CNc2ccc3ncc(-c4cccc(OC(F)(F)F)c4)n3n2)CC1
Outline: as §1

saracatinib = compound: CN1CCN(CCOc2cc(OC3CCOCC3)c3c(Nc4c(Cl)ccc5c4OCO5)ncnc3c2)CC1 [saracatinib]
Outline: as §1

sotrastaurin = compound: CN1CCN(c2nc(C3=C(c4c[nH]c5ccccc45)C(=O)NC3=O)c3ccccc3n2)CC1 [sotrastaurin]
Outline: as §1

Measured: log2 fold change

MARK1 (UniProt Q9P0L2)
inactive: ibrutinib -0.006 | [1] -0.054 | ralimetinib 0.078 | [2] 0.046 | [3] 0.021 | [4] 0.011 | [5] 0.021 | [6] 0.07 | [7] 0.04 | [8] 0.007 | vemurafenib -0.006 | [9] 0.064 | barasertib -0.038 | [10] -0.045 | volasertib -0.019 | [11] -0.018 | [12] -0.06 | [13] -0.241 | saracatinib 0.021 | sotrastaurin -0.17

LRRC40 (UniProt Q9H9A6)
Sequence of UniProt Q9H9A6 (Q9H9A6 whole entry, looked up): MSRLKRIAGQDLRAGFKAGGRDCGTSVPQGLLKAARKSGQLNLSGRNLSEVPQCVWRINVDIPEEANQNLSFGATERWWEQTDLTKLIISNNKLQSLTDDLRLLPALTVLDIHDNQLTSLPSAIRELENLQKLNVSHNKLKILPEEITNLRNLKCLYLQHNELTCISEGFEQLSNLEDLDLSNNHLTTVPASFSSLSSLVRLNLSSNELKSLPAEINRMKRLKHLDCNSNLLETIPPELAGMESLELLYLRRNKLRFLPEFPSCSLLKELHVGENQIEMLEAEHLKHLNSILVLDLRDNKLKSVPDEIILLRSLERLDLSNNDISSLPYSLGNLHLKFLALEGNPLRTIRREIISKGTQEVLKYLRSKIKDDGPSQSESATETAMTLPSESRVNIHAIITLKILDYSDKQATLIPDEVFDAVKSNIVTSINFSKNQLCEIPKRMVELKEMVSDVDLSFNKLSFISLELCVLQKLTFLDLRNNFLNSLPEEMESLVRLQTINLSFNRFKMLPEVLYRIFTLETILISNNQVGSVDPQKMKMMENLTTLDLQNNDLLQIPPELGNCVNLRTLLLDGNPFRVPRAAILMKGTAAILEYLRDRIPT
inactive: ibrutinib 0.017 | [1] 0.011 | ralimetinib 0.019 | [2] 0.025 | [3] -0.011 | [4] 0.015 | [5] 0.002 | [6] -0.073 | [7] 0.01 | [8] -0.007 | vemurafenib 0.004 | [9] 0.015 | barasertib 0.034 | [10] -0.024 | volasertib -0.011 | [11] 0.018 | [12] 0.052 | [13] -0.052 | saracatinib 0 | sotrastaurin 0.021

KIF22 (UniProt Q14807)
Sequence of UniProt Q14807 (Q14807 whole entry, looked up): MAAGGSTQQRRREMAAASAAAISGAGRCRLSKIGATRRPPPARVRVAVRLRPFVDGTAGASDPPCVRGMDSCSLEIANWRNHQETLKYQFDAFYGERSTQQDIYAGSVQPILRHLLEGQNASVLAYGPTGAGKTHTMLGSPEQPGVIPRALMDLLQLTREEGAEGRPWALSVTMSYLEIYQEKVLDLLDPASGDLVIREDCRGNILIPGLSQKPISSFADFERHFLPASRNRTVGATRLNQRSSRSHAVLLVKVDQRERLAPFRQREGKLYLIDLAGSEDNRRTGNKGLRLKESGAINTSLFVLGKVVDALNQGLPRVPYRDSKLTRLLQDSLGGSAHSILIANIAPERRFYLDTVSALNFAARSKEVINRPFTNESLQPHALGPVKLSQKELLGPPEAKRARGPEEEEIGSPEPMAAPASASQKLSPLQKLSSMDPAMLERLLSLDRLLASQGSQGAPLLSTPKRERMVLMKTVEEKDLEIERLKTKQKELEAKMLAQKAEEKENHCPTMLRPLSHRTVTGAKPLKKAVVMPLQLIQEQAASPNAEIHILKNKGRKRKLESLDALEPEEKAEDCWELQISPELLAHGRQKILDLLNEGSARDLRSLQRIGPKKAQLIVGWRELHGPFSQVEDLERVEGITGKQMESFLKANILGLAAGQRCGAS
inactive: ibrutinib 0.012 | [1] -0.02 | ralimetinib 0.006 | [2] -0.27 | [3] 0.028 | [4] 0.016 | [5] -0.142 | [6] 0.143 | [7] -0.027 | [8] -0.117 | vemurafenib -0.043 | [9] -0.049 | barasertib 0.009 | [10] 0.088 | volasertib 0.075 | [11] -0.189 | [12] -0.157 | [13] 0.308 | saracatinib 0.036 | sotrastaurin -0.084

MECR (UniProt Q9BV79)
inactive: ibrutinib 0.025 | [1] -0.029 | ralimetinib -0.006 | [2] -0.049 | [3] 0.008 | [4] 0.008 | [5] 0.058 | [6] -0.006 | [7] 0.006 | [8] 0.011 | vemurafenib 0.055 | [9] 0.035 | barasertib 0.008 | [10] -0.05 | volasertib -0.008 | [11] 0.004 | [12] -0.043 | [13] 0.023 | saracatinib 0.095 | sotrastaurin -0.007

KPNA4 (UniProt O00629)
Sequence of UniProt O00629 (O00629 whole entry, looked up): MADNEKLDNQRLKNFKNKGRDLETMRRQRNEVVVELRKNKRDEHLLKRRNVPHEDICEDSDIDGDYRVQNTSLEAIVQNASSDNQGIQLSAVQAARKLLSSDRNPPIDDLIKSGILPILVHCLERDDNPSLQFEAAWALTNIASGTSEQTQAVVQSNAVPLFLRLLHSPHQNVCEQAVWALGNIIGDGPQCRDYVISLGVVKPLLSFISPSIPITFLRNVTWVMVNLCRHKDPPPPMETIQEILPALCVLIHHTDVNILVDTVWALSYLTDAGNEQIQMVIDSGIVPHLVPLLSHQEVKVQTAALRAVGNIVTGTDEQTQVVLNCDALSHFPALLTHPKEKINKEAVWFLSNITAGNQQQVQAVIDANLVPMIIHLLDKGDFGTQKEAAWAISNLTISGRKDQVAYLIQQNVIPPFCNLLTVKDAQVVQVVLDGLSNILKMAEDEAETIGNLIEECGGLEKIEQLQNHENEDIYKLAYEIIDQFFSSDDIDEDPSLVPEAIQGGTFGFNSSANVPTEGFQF
inactive: ibrutinib -0.037 | [1] -0.047 | ralimetinib -0.024 | [2] 0.002 | [3] 0.019 | [4] 0.003 | [5] 0.019 | [6] 0.019 | [7] 0 | [8] -0.018 | vemurafenib -0.003 | [9] 0.017 | barasertib -0.089 | [10] 0.048 | volasertib 0.026 | [11] -0.022 | [13] 0.103 | saracatinib -0.032 | sotrastaurin 0.03
active: [12] -0.318

KNOP1 (UniProt Q1ED39)
inactive: ibrutinib -0.079 | [1] -0.096 | ralimetinib -0.096 | [2] -0.133 | [3] -0.031 | [4] 0.052 | [5] -0.114 | [6] 0.155 | [7] -0.033 | [8] -0.118 | vemurafenib -0.285 | [9] 0.026 | barasertib -0.014 | [10] 0.315 | volasertib 0.056 | [11] -0.161 | [12] 0.016 | [13] 0.012 | saracatinib -0.029 | sotrastaurin -0.063

LZTS1 (UniProt Q9Y250)
inactive: ibrutinib 0.104 | [1] -0.008 | ralimetinib 0.049 | [2] -0.176 | [3] 0.116 | [4] -0.028 | [5] -0.233 | [6] 0.705 | [7] -0.111 | [8] -0.007 | vemurafenib -0.047 | [9] -0.034 | barasertib 0.218 | [10] 0.042 | volasertib 0.074 | [11] -0.53 | [12] 0.493 | [13] -0.132 | saracatinib 0 | sotrastaurin -0.116

LAP3 (UniProt P28838)
Sequence of UniProt P28838 (P28838 whole entry, looked up): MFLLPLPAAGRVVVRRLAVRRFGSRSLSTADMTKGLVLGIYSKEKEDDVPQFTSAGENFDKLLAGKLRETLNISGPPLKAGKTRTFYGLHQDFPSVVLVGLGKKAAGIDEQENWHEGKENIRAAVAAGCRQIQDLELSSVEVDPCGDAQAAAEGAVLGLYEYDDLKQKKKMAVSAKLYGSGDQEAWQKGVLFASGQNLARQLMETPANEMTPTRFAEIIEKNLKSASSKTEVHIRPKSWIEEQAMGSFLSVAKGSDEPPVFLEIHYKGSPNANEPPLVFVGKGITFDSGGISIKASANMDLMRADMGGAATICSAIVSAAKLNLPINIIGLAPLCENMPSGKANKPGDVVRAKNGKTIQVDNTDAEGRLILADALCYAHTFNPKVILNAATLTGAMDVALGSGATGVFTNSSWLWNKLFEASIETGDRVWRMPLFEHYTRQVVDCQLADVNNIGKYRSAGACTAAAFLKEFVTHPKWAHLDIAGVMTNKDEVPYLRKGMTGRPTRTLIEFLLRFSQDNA
inactive: ibrutinib 0.043 | [1] -0.03 | ralimetinib -0.05 | [2] -0.103 | [3] 0 | [4] -0.024 | [5] -0.042 | [6] 0.117 | [7] -0.009 | [8] -0.018 | vemurafenib 0.107 | [9] 0.024 | barasertib -0.002 | [10] 0.195 | volasertib 0.054 | [11] -0.095 | saracatinib 0.082 | sotrastaurin 0.042
active: [12] -0.495 | [13] 0.36

LSG1 (UniProt Q9H089)
Sequence of UniProt Q9H089 (Q9H089 whole entry, looked up): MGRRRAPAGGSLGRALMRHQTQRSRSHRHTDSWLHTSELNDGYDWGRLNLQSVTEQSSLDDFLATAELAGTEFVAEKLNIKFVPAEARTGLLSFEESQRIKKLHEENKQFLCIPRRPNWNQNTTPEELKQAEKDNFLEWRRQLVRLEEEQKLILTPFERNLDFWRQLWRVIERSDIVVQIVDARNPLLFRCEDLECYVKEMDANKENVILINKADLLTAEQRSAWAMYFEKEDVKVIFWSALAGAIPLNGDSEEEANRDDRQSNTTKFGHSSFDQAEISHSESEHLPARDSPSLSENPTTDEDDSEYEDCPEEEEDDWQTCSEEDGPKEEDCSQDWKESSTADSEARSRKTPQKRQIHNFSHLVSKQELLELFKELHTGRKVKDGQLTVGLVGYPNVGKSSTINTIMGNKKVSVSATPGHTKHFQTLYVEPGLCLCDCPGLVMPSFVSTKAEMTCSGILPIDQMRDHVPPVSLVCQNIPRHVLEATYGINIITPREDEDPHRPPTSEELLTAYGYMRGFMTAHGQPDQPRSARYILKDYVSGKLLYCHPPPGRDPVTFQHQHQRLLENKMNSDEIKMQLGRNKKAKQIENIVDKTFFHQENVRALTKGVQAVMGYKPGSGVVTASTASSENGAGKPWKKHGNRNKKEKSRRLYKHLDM
inactive: ibrutinib -0.083 | [1] -0.033 | ralimetinib 0.026 | [2] 0.052 | [3] 0.032 | [4] 0.004 | [5] -0.187 | [6] 0.012 | [7] 0.013 | [8] 0.031 | vemurafenib -0.056 | [9] 0.046 | barasertib 0.037 | [10] -0.084 | volasertib -0.065 | [11] -0.01 | [12] -0.124 | [13] 0.064 | saracatinib 0.043 | sotrastaurin 0.024

MMS19 isoform 8 (UniProt Q96T76)
inactive: ibrutinib -0.023 | [1] -0.011 | ralimetinib 0.022 | [2] -0.02 | [3] -0.041 | [4] 0.006 | [5] -0.018 | [6] 0.013 | [7] 0.055 | [8] 0.004 | vemurafenib 0.064 | [9] 0.006 | barasertib 0.029 | [10] -0.061 | volasertib -0.114 | [11] 0.002 | [12] -0.005 | [13] -0.051 | saracatinib 0 | sotrastaurin 0.026

MINK1 (UniProt Q8N4C8)
Sequence of UniProt Q8N4C8 (Q8N4C8 whole entry, looked up): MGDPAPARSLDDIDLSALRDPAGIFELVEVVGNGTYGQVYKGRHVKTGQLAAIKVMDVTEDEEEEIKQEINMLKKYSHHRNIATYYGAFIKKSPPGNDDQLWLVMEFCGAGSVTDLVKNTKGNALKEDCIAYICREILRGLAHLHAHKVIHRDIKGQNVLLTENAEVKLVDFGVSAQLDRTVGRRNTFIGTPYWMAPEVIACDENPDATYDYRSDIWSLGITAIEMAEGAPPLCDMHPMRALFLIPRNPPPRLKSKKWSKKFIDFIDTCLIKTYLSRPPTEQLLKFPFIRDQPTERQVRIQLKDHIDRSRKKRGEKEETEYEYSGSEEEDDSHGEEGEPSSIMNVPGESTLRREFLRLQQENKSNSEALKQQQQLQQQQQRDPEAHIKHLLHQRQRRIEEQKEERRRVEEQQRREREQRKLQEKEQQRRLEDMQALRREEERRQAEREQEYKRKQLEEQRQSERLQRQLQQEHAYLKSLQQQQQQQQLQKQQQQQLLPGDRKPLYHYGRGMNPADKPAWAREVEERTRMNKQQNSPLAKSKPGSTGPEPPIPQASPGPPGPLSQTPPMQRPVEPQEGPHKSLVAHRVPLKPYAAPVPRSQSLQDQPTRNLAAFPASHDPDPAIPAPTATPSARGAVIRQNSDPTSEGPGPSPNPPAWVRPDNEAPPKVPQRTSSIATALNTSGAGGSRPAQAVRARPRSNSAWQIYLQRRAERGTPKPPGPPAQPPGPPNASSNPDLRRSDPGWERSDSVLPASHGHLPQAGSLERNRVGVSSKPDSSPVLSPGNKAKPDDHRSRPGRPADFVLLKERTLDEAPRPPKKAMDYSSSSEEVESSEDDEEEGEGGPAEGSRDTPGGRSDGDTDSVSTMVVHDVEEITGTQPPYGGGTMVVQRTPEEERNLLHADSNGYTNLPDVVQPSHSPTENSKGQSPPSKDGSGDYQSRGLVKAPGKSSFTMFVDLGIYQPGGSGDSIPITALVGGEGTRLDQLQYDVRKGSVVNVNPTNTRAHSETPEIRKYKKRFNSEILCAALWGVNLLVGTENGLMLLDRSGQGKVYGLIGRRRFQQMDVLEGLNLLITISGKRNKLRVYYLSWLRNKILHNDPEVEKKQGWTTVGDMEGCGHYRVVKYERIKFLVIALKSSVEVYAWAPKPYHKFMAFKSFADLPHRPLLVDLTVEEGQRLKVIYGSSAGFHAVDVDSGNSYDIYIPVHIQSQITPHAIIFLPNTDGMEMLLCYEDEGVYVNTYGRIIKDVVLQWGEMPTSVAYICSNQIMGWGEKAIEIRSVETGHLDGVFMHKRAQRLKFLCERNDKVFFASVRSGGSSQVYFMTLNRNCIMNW
inactive: ibrutinib -0.003 | [1] 0.013 | ralimetinib 0.042 | [2] -0.051 | [3] 0.119 | [4] -0.144 | [5] -0.03 | [6] -0.008 | [7] 0.013 | [8] 0.021 | vemurafenib -0.096 | [9] -0.107 | barasertib -0.017 | [10] -0.012 | volasertib 0.022 | [11] 0.076 | [12] -0.033 | [13] -0.09 | saracatinib 0.007 | sotrastaurin 0.079

MIF4GD isoform 3 (UniProt A9UHW6)
inactive: ibrutinib 0.108 | [1] -0.032 | ralimetinib -0.04 | [2] -0.014 | [3] 0.016 | [4] -0.002 | [5] -0.049 | [6] 0 | [7] -0.04 | [8] -0.004 | vemurafenib 0.016 | [9] 0.009 | barasertib 0.051 | [10] -0.019 | volasertib -0.012 | [11] 0.037 | [12] 0.028 | [13] 0.015 | saracatinib 0.02 | sotrastaurin 0.017

MAD2L2 (UniProt Q9UI95)
Sequence of UniProt Q9UI95 (Q9UI95 whole entry, looked up): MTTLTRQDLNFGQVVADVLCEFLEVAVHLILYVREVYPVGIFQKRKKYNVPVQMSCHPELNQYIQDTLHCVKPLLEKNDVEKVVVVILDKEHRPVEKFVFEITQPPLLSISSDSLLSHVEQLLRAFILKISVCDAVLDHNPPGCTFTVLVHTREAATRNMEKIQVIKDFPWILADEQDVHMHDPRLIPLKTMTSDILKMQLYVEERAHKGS
inactive: ibrutinib -0.015 | [1] -0.173 | ralimetinib 0.103 | [2] -0.08 | [3] -0.03 | [4] -0.001 | [5] -0.059 | [6] 0.053 | [7] -0.106 | [8] -0.132 | vemurafenib -0.028 | [9] 0.246 | barasertib 0.013 | [10] -0.065 | volasertib 0.044 | [11] 0.089 | [12] -0.036 | [13] -0.051 | saracatinib 0.079 | sotrastaurin -0.006

MAPK14 (UniProt Q16539)
Sequence of UniProt Q16539 (Q16539 whole entry, looked up): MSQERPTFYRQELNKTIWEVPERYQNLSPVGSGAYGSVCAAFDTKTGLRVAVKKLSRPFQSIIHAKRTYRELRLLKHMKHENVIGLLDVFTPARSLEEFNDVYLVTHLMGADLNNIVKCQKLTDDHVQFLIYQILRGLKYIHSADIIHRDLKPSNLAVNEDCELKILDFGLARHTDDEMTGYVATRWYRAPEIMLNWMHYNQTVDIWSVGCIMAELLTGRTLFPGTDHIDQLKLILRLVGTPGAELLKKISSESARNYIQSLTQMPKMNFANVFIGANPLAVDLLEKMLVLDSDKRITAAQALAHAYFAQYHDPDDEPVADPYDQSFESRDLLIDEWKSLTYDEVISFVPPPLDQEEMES
inactive: ibrutinib 0.042 | [1] 0.238 | [2] -0.008 | [3] -0.06 | [4] -0.14 | [5] -0.026 | [7] 0.455 | [8] -0.007 | vemurafenib 0.175 | [9] 0.081 | barasertib 0.021 | [10] -0.192 | volasertib -0.056 | [11] -0.052 | [12] -0.035 | [13] 0.093 | saracatinib 0.226 | sotrastaurin -0.058
active: ralimetinib 1.16 | [6] 0.88

MAPK6 (UniProt Q16659)
inactive: ibrutinib 0.07 | [1] 0.025 | ralimetinib 0.004 | [2] -0.05 | [3] 0.012 | [4] 0 | [5] 0 | [6] -0.006 | [7] 0.029 | [8] 0.021 | vemurafenib 0.006 | [9] 0.001 | barasertib 0.047 | [10] 0.034 | volasertib -0.001 | [11] -0.029 | [13] -0.02 | saracatinib -0.014 | sotrastaurin 0.014
active: [12] 0.221

LPCAT1 (UniProt Q8NF37)
inactive: ibrutinib 0.175 | [1] -0.021 | ralimetinib 0 | [2] -0.142 | [3] -0.036 | [4] 0.066 | [5] -0.011 | [6] 0.003 | [7] -0.016 | [8] -0.019 | vemurafenib -0.009 | [9] 0.07 | barasertib 0.012 | [10] 0.037 | volasertib 0.097 | [11] -0.072 | [13] 0.099 | saracatinib 0.079 | sotrastaurin 0.032
active: [12] -0.39
